From PubChem BioAssay
Sampled rows, rich in hits. Any-hit rate of the full collection: about 5.4%.
Exocytosis inh = lytic granule exocytosis inhibition; TALL-104 LAMP-1 surface exposure, flow cytometry; cells stimulated with thapsigargin and PMA; inhibition, % at 10 µM; actives 0.66% (n = 360,000); AID 651702;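 active = inhibition above about 55%, limit read from the data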
beta cell repl = inducers of beta-cell replication in MIN6 cells. MIN6 cells proliferation, ATPlite luminescence, 48 h; cells starved in 0.2% serum; 100% = growth in 10% serum. proliferation, % at 10 µM. actives 0.29% (n = 330,000). AID 2380;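 active = compounds whose signal lies at least 3.5 SD above the mean of all wells on their plate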;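 also: 0% = DMSO-treated cells in low-serum medium and 100% = 10% serum control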
ALR inh = blocks human ALR sulfhydryl oxidase activity. inhibition, % (concentration not given with the values). purified ALR, DTT oxidation, H2O2 HRP-luminol luminescence. actives 3.8% (n = 290,000). P55789;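 active = mean replicate inhibition above about 79%, with every replicate also reaching it, limit read from the data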
Target sequence (P55789 whole entry, looked up): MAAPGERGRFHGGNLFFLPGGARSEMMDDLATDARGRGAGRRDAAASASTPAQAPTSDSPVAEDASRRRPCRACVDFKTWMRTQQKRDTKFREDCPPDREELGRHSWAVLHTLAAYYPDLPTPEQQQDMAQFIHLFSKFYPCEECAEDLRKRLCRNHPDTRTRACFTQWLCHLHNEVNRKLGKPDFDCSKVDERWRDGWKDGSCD
M18AAP inhibitor = PfM18AAP enzyme inhibition | actives 1.2% (n = 290,000) | recombinant PfM18AAP, H-Glu-NHMec fluorogenic cleavage | AID 1822 | inhibition, % at 7.35 µM;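 active = inhibition above the campaign mean inhibition over all tested compounds plus 3 SD, cut at about 28% in these data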;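 also: 0% = plate median of test compound wells and 100% = 2 mM ZnCl2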
SMARCA2 act = activators of SMARCA2 function; activation, % at 9.1 µM; AID 652017; actives 1% (n = 370,000); MG213 cells, MMTV-luciferase reporter, dexamethasone, overnight; in the data active = activation above about 7.8%;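 also: 0% = vehicle wells and 100% = reference activator wells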
GASC-1 inh = blocks human GASC-1 demethylase activity; Q9H3R0; GST-JMJD2C(1-420) H3K9me3 demethylation, DELFIA europium; inhibition, % at 2.35 µM; actives 0.069% (n = 330,000); AID 2099;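 active = more than half of a compound's replicate wells show inhibition beyond 50%, single wells judged on their own value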;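 also: signal counts dimethyl H3K9 product captured on neutravidin plate; 0% = median of DMSO wells and 100% = 0.3 times that DMSO median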
Target sequence (Q9H3R0 1-420 limits assumed): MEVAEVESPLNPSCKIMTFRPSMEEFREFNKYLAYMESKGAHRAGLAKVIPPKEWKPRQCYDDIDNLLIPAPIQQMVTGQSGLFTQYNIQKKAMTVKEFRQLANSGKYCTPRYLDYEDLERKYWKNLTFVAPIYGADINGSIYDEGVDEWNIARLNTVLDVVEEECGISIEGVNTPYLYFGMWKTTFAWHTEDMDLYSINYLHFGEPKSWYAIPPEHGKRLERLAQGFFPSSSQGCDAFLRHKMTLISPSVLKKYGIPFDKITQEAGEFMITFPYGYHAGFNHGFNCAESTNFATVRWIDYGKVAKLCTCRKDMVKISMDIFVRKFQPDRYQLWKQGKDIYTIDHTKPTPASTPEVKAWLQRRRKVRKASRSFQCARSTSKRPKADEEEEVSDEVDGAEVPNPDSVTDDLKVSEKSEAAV
* marks the source's active call; other numbers are inactive results; i = inactive; · = no result given.

SMILES | Exocytosis inh | beta cell repl | ALR inh | M18AAP inhibitor | SMARCA2 act | GASC-1 inh
CCOC(=O)C1CCCN(Cc2ccc(OCc3ccccc3)cc2)C1 (configuration not stated) | 47 | -4 | -40 | -2 | -2 | 153
Cc1ccccc1OCC(=O)Nc1cccc(C(=O)O)c1 | -2 | · | · | 6 | 0 | ·
Cc1ccc2nc(-c3ccc(SCC(=O)O)nc3)[nH]c2c1 | 1 | -4 | 98* | -2 | -4 | -53
O=C(CCl)N(Cc1cc(=O)[nH]c2ccccc12)c1ccccc1 | -16 | -5 | 96* | 11 | -3 | i
CCOC(=O)c1[nH]c2ccc(F)cc2c1N=C(C)N(CC)CC | 2 | -3 | 80* | -15 | 0 | 5
CC1=NN(c2ccccc2)C(=O)C1C=Nc1ccc(N(C)C)cc1 (configuration not stated) | -12 | -3 | · | 31* | -4 | -16
Cc1cc(SCCC(=O)O)nc2ccccc12 | 1 | -3 | 5 | 30* | -1 | -15
Cc1ccc([C@H]2C[C@@H](O)[C@H](n3cc(C4CC4)nn3)CN2CC2CCCCC2)cc1 | 1 | · | · | · | 7.8* | ·
COC(=O)c1cc2c(c3c4cc(F)ccc4n(C(=O)c4ccccc4)c13)C(=O)N(C1CCCCC1)C2 | · | · | · | · | -4 | ·
O=C(CCN1C(=O)/C(=C\C=C\c2ccccc2)SC1=S)Nc1ccc(C(=O)O)cc1 | 9 | -6 | -1 | 6 | 4 | 1
N#Cc1cc([N+](=O)[O-])ccc1N1CCN(c2ccccc2O)CC1 | 3 | -2 | 98* | 13 | -2 | 0
Cc1ccc(CN2CCCCC(NC(=O)c3cccc(C(F)(F)F)c3)C2=O)cc1 (configuration not stated) | · | · | · | · | -2 | ·
COC(=O)c1nc(-c2ccc(C)cc2)[nH]c1C(C)(C)C | -4 | · | · | · | -4 | ·
c1ccc(-c2cnc(-c3ccccc3)nn2)cc1 | 3 | -7 | 0 | · | 7.9* | -4
O=C(Nc1cc(Cl)c(O)c(Cl)c1)C1CCCO1 (configuration not stated) | -1 | -1 | 98* | -2 | -2 | 3
Cn1c(SCC(=O)NCCc2ccccc2)ncc(C(=O)Nc2ccccc2)c1=O | 2 | 0 | 0 | · | -3 | 2
CCCN1CCC(=O)N([C@H](CSc2ccc(OC)cc2)c2ccccc2)CC1 | 0 | -7 | 98* | · | 6 | -5
O=[N+]([O-])c1ccc(NN=Cc2cccc(O)c2)nc1 | -3 | · | · | · | -2 | ·
COc1ccc(-c2nc(CS(=O)CC(=O)NC3CCCCC3C)c(C)o2)cc1 (configuration not stated) | 38 | -2 | 99* | -13 | 1 | 2
COc1cc(/C=N/NC(=O)NC2CCCCC2)ccc1O | -2 | 1 | 99* | 1 | 0 | -3
COCCn1c(CCc2ccccc2)n[nH]c1=S | -3 | -2 | 85* | 16 | -3 | 7
Cc1cc2nc(C3CCCCC3)c(Cc3ccccc3)n2c(C)c1Br | -1 | · | · | · | -3 | ·
CC(=O)Nc1ccc(SCc2c(C)noc2C)cc1 | -3 | -2 | 99* | -4 | 0 | -14
COc1cc(-c2cnc3c(NC(C)=O)cc(-c4ccc(N5CCN(C)CC5)cc4)cn23)cc(OC)c1OC | 32 | · | · | · | -4 | ·
Cc1cccc(/C=N/Nc2ccc3ccccc3n2)c1 | -2 | -5 | · | 13 | -5 | 5
SMILES | Exocytosis inh | beta cell repl | ALR inh | M18AAP inhibitor | SMARCA2 act | GASC-1 inh
COc1ccc(/C=N/NC(=O)C(C)n2nnc3ccccc32)cc1OC (configuration not stated) | -4 | 2 | 31 | 6 | 2 | -6
COC(=O)C1=C(C)N(C)C(=NCc2ccc3c(c2)OCO3)NC1c1ccccc1 (configuration not stated) | · | · | · | · | -1 | ·
CCCOC(=O)C(=O)NNc1ccccc1 | -3 | 2 | 100* | 0 | 0 | -6
O=S(=O)(c1cccc2cccnc12)N1CCN(c2ccc(F)cc2)CC1 | -3 | -3 | · | -7 | 0 | 3
CCOc1ccc(C(=O)Nn2cnnc2)cc1 | 1 | -3 | 0 | 22 | -2 | -6
COc1cccc(-c2nc(CS(=O)CC(=O)NC3CC3)c(C)o2)c1 (configuration not stated) | 2 | -5 | 99* | 1 | 0 | -10
O=C(/C=C/c1ccc(O)cc1)c1c(O)cc(O)cc1O | -3 | -1 | 98* | · | 1 | -28
COc1ccccc1NC(=S)NNC(=O)c1ccc(O)cc1 | 13 | 0 | 99* | 12 | 5 | -2
Cc1ccc(C)c(SCC(=O)N(C)CC(=O)Nc2ccc(N3CCOCC3)cc2)c1 | -2 | -2 | 98* | · | -1 | -10
CCc1cc2c(=O)n(Cc3ccco3)c(SCC(=O)NCC3CCCO3)nc2s1 (configuration not stated) | -5 | -1 | 2 | -9 | -5 | 3
O[C@H]1C[C@H](c2ccc(Cl)cc2)N(CC2CCCCC2)C[C@@H]1n1cc(C2CC2)nn1 | 17 | · | · | · | -3 | ·
Cc1snnc1C(=O)NC(=S)Nc1ccccc1 | -4 | -3 | 92* | -1 | -2 | -3
COc1cccc(C(=O)N[C@@H](Cc2cccnc2)C(=O)N2CCC[C@H]2C(=O)NCc2ccccc2)c1 | · | · | · | · | -1 | ·
COc1ccc(CN(Cc2ccccn2)C(=O)CN2C(=O)COc3ccccc32)cc1 | 7 | 0 | -3 | -8 | · | 4
CC(C)NC(=O)c1onc(CSc2ccccc2)c1C(=O)O | 0 | -2 | 33 | 7 | 0 | 12
CCOC(=O)Nc1ccc2c(c1)N(C(=O)CCN1CCN(C)CC1)c1ccccc1S2 | 18 | -1 | 1 | -1 | 1 | -1
Cc1ccc(CNC(=O)CSc2nc3c(sc4ccccc43)c(=O)n2CCCN2CCCC2)cc1 | 52 | -7 | 99* | 5 | 2 | 9
Cc1ccc(NC(=O)CSCC(=O)Nc2ccc(N3CCOCC3)c(Cl)c2)cc1 | 1 | -4 | 98* | -4 | 1 | 5
CCOC(=O)C1=C(C)N=c2s/c(=C\c3ccc(OC(C)=O)cc3)c(=O)n2C1/C=C/c1ccccc1 (configuration not stated) | -3 | -6 | 39 | 1 | 2 | 1
CCOC(=O)Nc1ccc2c(c1)N(C(=O)N1CCN(C)CC1)c1ccccc1S2 | 1 | -4 | 98* | 5 | -2 | -7
O=C(Nc1cccs1)Nc1ccccc1Cl | 15 | -1 | 89* | 4 | 2 | 10
CCN(CC)CCNC(=O)c1cc2c(-c3ccc(Cl)cc3)nn(C)c2s1 | 11 | -8 | · | 5 | 11* | 17
CCOC(=O)CC[C@@H]1CC[C@]2(CCCN(Cc3cccs3)C2)O1 | · | · | · | · | 1 | ·
